miR122 inh: miR-122 sensor activation; AID 623901; activation, % at 12.5 µM; 0.14% of 340,000 active; Huh7 psiCHECK-miR122 Renilla luciferase sensor, 48 h;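 active = mean activation of 30% or more, with every replicate also reaching 30%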;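 note: 0% = median of neutral control wells and 100% = median of positive control wells; higher luciferase signal means stronger suppression of miR-122 activity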
Numbers without * were called inactive. Shown is part of a subset that was picked to be rich in hits.

Screening C[C@H](CO)N1C[C@H](C)[C@@H](CN(C)S(=O)(=O)c2cccc(F)c2)Oc2ncc(C#CC3(O)CCCC3)cc2C1=O returned miR122 inh 10.
For C/C=C/c1ccc2c(c1)O[C@@H](CN(C)S(C)(=O)=O)[C@H](C)CN([C@@H](C)CO)S2(=O)=O the results were miR122 inh -9.
Screening C[C@@H]1CCCCO[C@@H](CN(C)Cc2ccc3c(c2)OCO3)[C@H](C)CN([C@H](C)CO)C(=O)c2cc(NC(=O)Nc3ccc(C(F)(F)F)cc3)ccc2O1 returned miR122 inh 34*.
CCC(=O)N(C)C[C@@H]1Oc2ncc(C#C[C@H](C)O)cc2C(=O)N([C@H](C)CO)C[C@H]1C was read as miR122 inh -3.
Screening CCCC#Cc1ccc2c(c1)O[C@@H](CN(C)C(=O)CC)[C@H](C)CN([C@@H](C)CO)S2(=O)=O returned miR122 inh -85.
For Cn1c(-c2ccc(N)cc2)nc2ccccc21 the results were miR122 inh 36*.
For CC(C)CC#Cc1cnc2c(c1)C(=O)N([C@H](C)CO)C[C@@H](C)[C@H](CN(C)C(=O)Cc1ccccc1)O2 the results were miR122 inh 6.
`CC(C)CC#Cc1cnc2c(c1)C(=O)N([C@H](C)CO)C[C@H](C)[C@@H](CN(C)S(=O)(=O)c1ccccc1)O2` gave miR122 inh -18.
Screening C[C@H]1CN([C@@H](C)CO)S(=O)(=O)c2ccc(-c3ccc(C(=O)N(C)C)cc3)cc2O[C@H]1CN(C)C(=O)C1CCC1 returned miR122 inh 43*.
Screening COc1cccc(NC(=O)N(C)C[C@@H]2Oc3ncc(C#Cc4ccccc4)cc3C(=O)N([C@@H](C)CO)C[C@@H]2C)c1 returned miR122 inh -2.
For C[C@H](CO)N1C[C@H](C)[C@H](CN(C)CC2CCCCC2)Oc2ccc(NC(=O)Nc3ccc(C(F)(F)F)cc3)cc2C1=O the results were miR122 inh 44*.
For C[C@H]1CN([C@@H](C)CO)C(=O)c2cc(C#CCC3CCCC3)cnc2O[C@@H]1CN(C)CC1CCOCC1 the results were miR122 inh -9.
Screening CO[C@H]1CN(C)C(=O)c2cc(NC(=O)c3ccc(F)cc3)ccc2OC[C@H](C)N(C)C[C@H]1C returned miR122 inh 1.
`C[C@H]1CN([C@@H](C)CO)S(=O)(=O)c2ccc(C#Cc3ccncc3)cc2O[C@@H]1CN(C)C(=O)C1CCCCC1` gave miR122 inh -29.
`COc1ccc(NC(=O)N(C)C[C@H]2Oc3ccc(NC(=O)Nc4ccc(C(F)(F)F)cc4)cc3CC(=O)N([C@@H](C)CO)C[C@H]2C)cc1` gave miR122 inh -201.
For C[C@@H](O)C#Cc1ccc2c(c1)O[C@H](CN(C)C(=O)Cc1ccccn1)[C@@H](C)CN([C@@H](C)CO)S2(=O)=O the results were miR122 inh -4.
Screening COc1ccccc1-[n+]1c(C)cc(/C=C2\Sc3ccccc3N2C)cc1C returned miR122 inh 69*.
Screening COc1cccc(-c2nn(-c3ccccc3)cc2CO)c1 returned miR122 inh 34*.
Screening CC(C)NC(=O)N(C)C[C@H]1Oc2cc(C3=CCCCC3)ccc2S(=O)(=O)N([C@@H](C)CO)C[C@H]1C returned miR122 inh 6.
Screening O=[N+]([O-])c1ccc(/C=N/n2cnc3ccccc32)s1 returned miR122 inh 48*.
For COCC#Cc1cnc2c(c1)C(=O)N([C@H](C)CO)C[C@H](C)[C@@H](CN(C)S(=O)(=O)c1cccc(OC)c1)O2 the results were miR122 inh -6.
Screening COc1cccc(NC(=O)N(C)C[C@H]2Oc3cc(-c4cccc(C(=O)N(C)C)c4)ccc3S(=O)(=O)N([C@@H](C)CO)C[C@@H]2C)c1 returned miR122 inh -44.
C[C@H]1CN([C@@H](C)CO)S(=O)(=O)c2ccc(C#Cc3ccccc3)cc2O[C@H]1CN(C)C(=O)Nc1ccc2c(c1)OCO2 was read as miR122 inh -3.
`COC(=O)C[C@@H]1CC[C@@H]2[C@@H](COc3ccc(NS(=O)(=O)c4ccccc4F)cc3C(=O)N2C)O1` gave miR122 inh 42*.
C[C@H](CO)N1C[C@H](C)[C@H](CN(C)Cc2ccc(F)cc2)Oc2cc(C#Cc3ccccn3)ccc2S1(=O)=O was read as miR122 inh 13.
O=C(COC(=O)c1ccccc1C(=O)c1ccc(Cl)c([N+](=O)[O-])c1)NC1CCCCCC1 was read as miR122 inh 63*.
CO[C@@H]1CN(C)C(=O)c2cc(NC(=O)c3nc4ccccc4s3)ccc2OC[C@@H](C)N(Cc2ccncc2)C[C@@H]1C was read as miR122 inh 1.
For C[C@H](O)C#Cc1cnc2c(c1)C(=O)N([C@@H](C)CO)C[C@@H](C)[C@@H](CN(C)C(=O)CN(C)C)O2 the results were miR122 inh 2.
`C[C@H](CO)N1C[C@H](C)[C@@H](CN(C)C(=O)Nc2ccccc2F)Oc2ncc(-c3cccc(F)c3)cc2C1=O` gave miR122 inh -13.
Screening Cc1ccccc1-c1cnc2c(c1)C(=O)N([C@H](C)CO)C[C@@H](C)[C@H](CN(C)C(=O)c1ccccc1)O2 returned miR122 inh 4.
C[C@@H]1CN([C@H](C)CO)C(=O)c2cc(C#Cc3ccc(F)cc3)cnc2O[C@@H]1CN(C)C(=O)c1ccccc1F was read as miR122 inh 9.
Screening COc1cccc(S(=O)(=O)N(C)C[C@H]2Oc3ncc(C#CCC(C)C)cc3C(=O)N([C@@H](C)CO)C[C@@H]2C)c1 returned miR122 inh -39.
For C/C=C/c1cnc2c(c1)C(=O)N([C@H](C)CO)C[C@H](C)[C@H](CN(C)C(=O)Cc1cccnc1)O2 the results were miR122 inh 10.
`C[C@H]1CN([C@@H](C)CO)S(=O)(=O)c2ccc(C#Cc3ccccc3F)cc2O[C@H]1CN(C)C(=O)Cc1ccccc1` gave miR122 inh -1.
`C[C@H](CO)N1C[C@H](C)[C@H](CN(C)C(=O)C2CC2)Oc2ncc(-c3cccnc3)cc2C1=O` gave miR122 inh -9.
C[C@@H]1CN([C@@H](C)CO)S(=O)(=O)c2ccc(Br)cc2O[C@H]1CN(C)C(=O)c1ccc2c(c1)OCO2 was read as miR122 inh -6.
`COc1cc(C(=O)Nc2ccc(S(=O)(=O)N3CCCCC3C)cc2)cc(OC)c1OC` (stereo not drawn) gave miR122 inh 46*.
For CCC(=O)N(C)C[C@H]1Oc2ncc(C#CC3(O)CCCC3)cc2C(=O)N([C@H](C)CO)C[C@H]1C the results were miR122 inh 3.
`C[C@@H]1CN([C@@H](C)CO)C(=O)c2cccc(N(C)C)c2O[C@@H]1CN(C)Cc1ccc(C(=O)Nc2ccccc2N)cc1` gave miR122 inh -109.
Screening COc1cccc(-c2cnc3c(c2)C(=O)N([C@H](C)CO)C[C@@H](C)[C@H](CN(C)Cc2cccnc2)O3)c1 returned miR122 inh 2.
Screening C[C@H]1CN([C@@H](C)CO)C(=O)c2cc(C#CC3CC3)cnc2O[C@@H]1CN(C)Cc1ccncc1 returned miR122 inh 0.
CC(=O)N(C)C[C@H]1Oc2cc(C#C[C@@H](C)O)ccc2S(=O)(=O)N([C@H](C)CO)C[C@H]1C was read as miR122 inh 5.

Screening data from PubChem.
